In PubChem BioAssay AID652257 (The Scripps Research Institute Molecular Screening Center, 2013) one finds inhibition data, which are given here for 58 molecules.

In all, about 370,000 compounds went through this assay and about 4,800 (1.3%) were called active.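 Rule for the calls: active = inhibition above about 21% made by adding two undisclosed values (limit read from the data); inactive = the rest.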 This excerpt belongs to a sample that is enriched for actives.

This experiment deals with Protein arginine N-methyltransferase 1 (Homo sapiens) (UniProt Q99873). Briefly: PRMT1 methyltransferase inhibitors, primary screen, biochemical, fluorescence polarization (AID 652257). The settings on record: recombinant PRMT1, activity-based probe fluorescence polarization; at 2.79 µM; stronger effect = higher value.
Chain of Protein arginine N-methyltransferase 1 (Homo sapiens) (Q99873 whole entry, looked up): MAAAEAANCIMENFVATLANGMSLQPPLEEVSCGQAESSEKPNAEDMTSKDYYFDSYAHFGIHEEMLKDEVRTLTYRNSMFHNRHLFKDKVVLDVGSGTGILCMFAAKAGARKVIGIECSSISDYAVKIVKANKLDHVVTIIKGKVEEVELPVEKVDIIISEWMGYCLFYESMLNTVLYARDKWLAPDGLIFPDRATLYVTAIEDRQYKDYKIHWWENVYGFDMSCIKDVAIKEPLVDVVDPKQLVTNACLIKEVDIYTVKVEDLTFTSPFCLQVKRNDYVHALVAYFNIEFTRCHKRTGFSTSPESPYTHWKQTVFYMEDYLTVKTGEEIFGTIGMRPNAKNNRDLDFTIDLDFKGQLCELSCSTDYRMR
With `COC(=O)C1CN(CCc2ccccc2)CCS(=O)(=O)N1Cc1cccc(Cl)c1` (stereo not drawn), the inhibition was 4.71% (inactive).

For `Cc1ccc(NC(=O)Cc2cccc(F)c2)c(S(=O)(=O)N2CCOCC2)c1`, the inhibition is 0.91% (inactive).

As for `Nn1c(SCC(=O)Nc2cccc3ccccc23)nnc1-c1cc(-c2ccc(F)cc2)n[nH]1`, the inhibition was 2.17% (inactive).

Consider `CCN(CC)C(=O)c1nc[nH]c1C(=O)N(C)Cc1ccccc1`, for which the inhibition is 0.76% (inactive).

In the case of `O=c1cc(CCl)nc2scc(-c3ccccc3)n12`, the inhibition was 6.61% (inactive).

On to `Cc1cccc(NC(=O)c2sc3nc(N4CCOCC4)c4c(c3c2N)CCCC4)c1`, for which the inhibition was 33% (active).

Take `CCOC(=O)N1CCN(C(c2ccnc3ccccc23)c2nnnn2-c2c(C)cccc2C)CC1` (stereo not drawn): the inhibition was -3.34% (inactive).

Take `Cc1ccc(S(=O)(=O)NCCC(c2ccccc2)c2ccccc2)cc1C(=O)O`: the inhibition is -5.2% (inactive).

`COC(=O)CC1CCc2cc(C)cc(C(CC(C)C)NC(=O)[C@H](CC(C)C)NC(=O)OCc3ccccc3)c2O1` (stereo partly drawn): the inhibition was -2.67% (inactive).

As for `CC(=O)Oc1ccc(N(C(C)=O)S(=O)(=O)c2ccc3ccccc3c2)cc1Br`, the inhibition was -3.71% (inactive).

As to `CC(C)(C)C1C/C(=C/c2ccco2)C(=O)/C(=C/c2ccco2)C1` (stereo not drawn), the inhibition is 24.6% (active).

As to `COCCCNC(=O)C[C@H]1C[C@@]2(C(=O)OC)C(=C[C@H](C(C)(C)C)O[C@@H]2C)N(Cc2ccc(Cl)cc2Cl)C1=O`, the inhibition was 4.84% (inactive).

For the molecule `CC(=O)Nc1ccc(OC[C@@H](O)CN2CCC(C(O)(c3ccccc3)c3ccccc3)CC2)cc1`, the inhibition is -3.02% (inactive).

Regarding `CN1CCc2nc(SC(C(=O)O)c3ccccc3)c(C#N)c(-c3cccs3)c2C1` (stereo not drawn), the inhibition is 11.9% (inactive).

Regarding `CN(C)S(=O)(=O)c1ccc(N/C=C(\[N+](=O)[O-])S(=O)(=O)c2ccccc2)cc1`, the inhibition is 1.43% (inactive).

Take `COc1ccc(CN2C(=O)CC(Cc3ccc(C)cc3)C2=O)cc1OC` (stereo not drawn): the inhibition was 2.37% (inactive).

Consider `Cc1ccn(C(CC(=O)c2ccc(Br)cc2)C(=O)O)n1` (stereo not drawn), for which the inhibition is 23.6% (active).

Consider `CCN1C(=O)[C@H]2[C@@H](c3ccccc3)N[C@]3(CCCN(Cc4ccc(C)cc4)C3=O)[C@H]2C1=O`, for which the inhibition was -1.43% (inactive).

As to `CN1c2ccc(C=O)c3c(C=O)ccc(c23)N(C)C1(C)C`, the inhibition was 68.8% (active).

As for `Cc1ccccc1S(=O)(=O)NC(=O)C1(C)CCN1C(=O)C1(c2ccccc2)CCCC1` (stereo not drawn), the inhibition is 0.03% (inactive).

For the molecule `COC(=O)c1ccccc1SC1CC(=O)N(c2cccc(C)c2)C1=O` (stereo not drawn), the inhibition was 57.3% (active).

Consider `Cc1ccc(-n2c(SCC(=O)Nc3cccc4ccccc34)nnc2-c2ccccn2)cc1`, for which the inhibition is -1.87% (inactive).

Turning to `Cc1ccc(CSc2nnc(SCC(=O)NN=Cc3cc(Br)ccc3F)s2)cc1`, the inhibition is 3.3% (inactive).

Regarding `COc1ccccc1CCNC(=O)C1CCN(c2nc(C)cc(C)n2)CC1`, the inhibition was 1.67% (inactive).

For the molecule `CCn1c(=S)[nH]c2sc3c(c2c1=O)CCCCC3`, the inhibition is -0.49% (inactive).

As to `O=C(c1ncn2c1c(=O)[nH]c1ccccc12)N1CCc2ccccc2C1`, the inhibition is -1.56% (inactive).

In the case of `O=C(Nc1cc(F)cc(F)c1)OC1CCC12CCC(c1ccccc1)CC2` (stereo not drawn), the inhibition was -0.51% (inactive).

Regarding `Cc1ccc(C2=CCN(C)C(=O)N2c2ccc(Cl)cc2)cc1`, the inhibition is 1.54% (inactive).

As to `C=C1c2c(Cl)ccc(O)c2C(O)=C2C(=O)[C@]3(O)C(O)=C(C(N)=O)C(=O)[C@@H](N(C)C)[C@@H]3[C@@H](O)C12` (stereo partly drawn), the inhibition is 44.5% (active).

As to `Cc1ccc(/C=C/C(=O)Nc2ccc([N+](=O)[O-])c(NC(=O)/C=C/c3ccc(C)o3)c2)o1`, the inhibition is 41.1% (active).

In the case of `O=C(c1cc(-c2ccc(Cl)s2)nc2ccccc12)N1CCOCC1`, the inhibition was -5.47% (inactive).

Consider `CSc1ccccc1NC(=O)CN(C)CC(=O)Nc1ccc(Cl)cc1[N+](=O)[O-]`, for which the inhibition is -1.57% (inactive).

Consider `CC12CCC(C(=O)N(CCC#N)CCC#N)(CC1=O)C2(C)C` (stereo not drawn), for which the inhibition is -1.4% (inactive).

Take `O=S(=O)(c1ccc2c(c1)OCCCO2)N1CCN(S(=O)(=O)c2c(F)cccc2F)CC1`: the inhibition was -4.09% (inactive).

With `O=C(CCS(=O)(=O)c1ccccc1)Nc1ccc(Cl)c(Cl)c1`, the inhibition is 1.21% (inactive).

Turning to `CC(=O)c1cc(-c2ccc3ccccc3c2)c(=O)n2c1CCC2`, the inhibition is 0.08% (inactive).

With `COCC(=O)N[C@@H]1C[C@@H]2O[C@@H](CO)CC[C@@H]2O[C@@H]1CCc1ccc(-c2ccccc2)cc1`, the inhibition was 0.28% (inactive).

As to `CN(C)C(CNC(=O)CCCOc1ccccc1)c1ccco1` (stereo not drawn), the inhibition is -0.86% (inactive).

For `Cc1cccc(C(=O)NC(=S)N2CCN(c3ccc([N+](=O)[O-])cc3)CC2)c1`, the inhibition is -2.54% (inactive).

In the case of `COC(=O)c1cc(S(=O)(=O)N2CCN(c3ccccc3C)CC2)cn1C`, the inhibition is -0.8% (inactive).

With `O=S1(=O)c2ccc(Br)cc2OC[C@H](Cc2ccccc2)N1Cc1cn(Cc2ccccc2)nn1`, the inhibition was 4.16% (inactive).

With `Cc1cc2nc3c(=O)n(Cc4ccccc4)c(=O)[nH]c3nc2cc1N`, the inhibition is 142% (active).

On to `O=C(NC1CCCC1)C1CSCCS(=O)(=O)N1Cc1ccccc1` (stereo not drawn), for which the inhibition is -0.44% (inactive).

For the molecule `Cc1ccc(-c2nn(-c3cccc(F)c3)cc2CNCCc2ccncc2)o1`, the inhibition is -2.78% (inactive).

For `O=C(Nc1ccccc1)N1CCN(Cc2nc3ccccc3c(=O)[nH]2)CC1`, the inhibition is 2.82% (inactive).

`CC(=O)N/C(=C\c1ccccc1)C(=O)OC(C)C(=O)N(C)c1ccccc1` (stereo not drawn): the inhibition is -2.28% (inactive).

Take `CC(C)(C)OC(=O)NCc1cc(F)ccc1/C=C/S(=O)(=O)NCCc1ccccc1`: the inhibition was -0.49% (inactive).

Consider `COC(=O)c1cc(C(=O)OC)cc(N2C(=O)CC(N3CCN(c4ccccc4)CC3)C2=O)c1` (stereo not drawn), for which the inhibition is 3.3% (inactive).

Turning to `CN(CCO)c1cccc2c1S(=O)(=O)N(Cc1cn(Cc3ccc(C(F)(F)F)cc3)nn1)Cc1ccccc1O2`, the inhibition was 4.68% (inactive).

With `CCOC(=O)Cc1csc(SCC(=O)Nc2ccc(C)cc2F)n1`, the inhibition was 1.96% (inactive).

For `CC(=O)N1CCOc2ccc(S(=O)(=O)N3CCC(C(=O)Nc4ccccc4F)CC3)cc21`, the inhibition was -0.05% (inactive).

Turning to `N#CC1(Nc2ccc3c4c(cccc24)CC3)CCCCC1`, the inhibition was 50.2% (active).

For `O=C(NCc1ccco1)/C(=C/c1ccco1)NC(=O)c1ccccc1`, the inhibition is 7.1% (inactive).

Turning to `CCOC(=O)[C@]12CCCC3=C1N(CCC3)C(=O)[C@@H](CC(=O)NCc1cccs1)C2`, the inhibition is 1.5% (inactive).

As for `CSc1sc(C(=O)NC(=O)NCc2cccnc2)c(C)c1-c1ccon1`, the inhibition is 1.09% (inactive).

With `C=CCN1C(=O)[C@@H](CC(=O)NCCCCc2ccccc2)[C@]2(C(=O)OCC)CCCCC/C=C/12`, the inhibition was 1.83% (inactive).

For the molecule `CN(C)C(=S)N=c1ssc(=S)n1Cc1ccco1`, the inhibition was 27% (active).

As to `CC(NC(=O)c1cc(=O)[nH]c2ccccc12)c1ccc(F)cc1F` (stereo not drawn), the inhibition was 0.78% (inactive).
